Assay outcomes from PubChem.
The entries come from a sample that favours hits as a whole.
Tgondii IFNg: T. gondii growth inhibition with IFN-gamma, primary screen, cell-based; Toxoplasma gondii growth in IFN-gamma-treated host cells; hits give low values; activity change, negative = inhibition, % (test concentration not listed); actives 3.8% (n = 69,000); in the data active = activity change below about -70%, passing the limit was not always enough;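 also: host cells are HeLa cells infected with Toxoplasma gondii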
Starred values were filed as active, the others as inactive; ! = a repeat was not active.

SMILES	Tgondii IFNg
O=C(Cn1ncc2c(N3CCCCC3)ncnc21)NCc1ccco1	21
Cc1nc(C)c(C(=O)N2CCCC2c2nc(C)c(Cc3ccccc3)c(=O)[nH]2)s1 (configuration not stated)	-21
C[C@@H]1CN([C@@H](C)CO)C(=O)c2c(c3ccccc3n2C)-c2ccccc2CO[C@H]1CN(C)Cc1cccc(C(=O)Nc2ccccc2N)c1	5
C[C@@H]1CCCCO[C@H](CN(C)C(=O)c2ccncc2)[C@@H](C)CN([C@H](C)CO)C(=O)c2cc(NS(=O)(=O)c3cccs3)ccc2O1	76
CC(C)CN(C[C@@H](O)[C@H](Cc1ccccc1)NC(=O)O[C@H]1CCOC1)S(=O)(=O)c1ccc(N)cc1	-2
CCOC(=O)c1cc(C(N)=S)c(C)nc1C(F)(F)F	-79*
Cc1ccc(Nc2nc(C(=O)Nc3cccc(C)c3)nc3ccccc23)cc1	-64
CCc1ccc(NC(=O)NCC(c2cccnc2)c2c[nH]c3ccccc23)cc1 (configuration not stated)	52
CC(C)C(NC(=O)C(=O)N1CCCc2ccccc21)c1ccccn1 (configuration not stated)	-2
CC(=O)N1CCC(Cn2ccnc2-c2cc3ccccc3s2)CC1	-47
N#Cc1ccc(-c2ccc(C3[C@@H]4CN(C(=O)C5CCCCC5)C[C@H]3N4)cc2)cc1 (some centres not stated)	-46
COc1ccc2c3c([nH]c2c1)[C@@H](CO)N(S(C)(=O)=O)CC31CN(C(=O)Cc2cccnc2)C1	-7
COc1ccc(-n2ccnc2-c2ccccc2OCC(=O)O)cc1	46
O=C(NC1CCCCCCC1)C1CC(=O)N(CCc2c[nH]c3ccc(Cl)cc23)C1 (configuration not stated)	-92*
O=C(Cc1ccc(Cl)cc1)NCCc1csc(-c2cccc(F)c2)n1	-7
COc1ccc(C(=O)N2CCC(c3cc(-c4cccc(F)c4)n(C)n3)CC2)cc1	-7
O=C(N[C@@H](CO)[C@H](O)c1ccc([N+](=O)[O-])cc1)C(Cl)Cl	-8
COc1ccc(CCNC(=O)CN2C(=O)CCc3cc(Br)ccc32)cc1OC	68
COc1ccc(-c2ccc(N)nc2)c(C)c1	5
CN(Cc1cc(-c2ccccn2)no1)C1CCC2(CCNCC2)CC1	10
O=C(CSc1nc2ccccc2n1Cc1ccc(F)cc1)c1ccc2c(c1)OCCO2	-25
CCc1nnc(NC(=O)c2ccoc2COc2ccc(C)cc2)s1	-25
Fc1ccc(-n2cc(CCCCN3CCC4(CC3)OCc3ccccc34)c3ccccc32)cc1	-76*
COc1cccc(C(=O)NCCc2sc(-c3cccc(F)c3)nc2C)c1	7
Nc1nonc1C(=O)NCCNS(=O)(=O)c1ccc(Cl)c(Cl)c1	52
SMILES	Tgondii IFNg
CN(C)c1ccc2ncnc(N3CCN(C(=O)Nc4ccc(Cl)cc4)CC3)c2c1	33
CCN(Cc1cnn(C)c1)Cc1cnn(-c2cccc(C)c2)c1	-6
Cc1ccccc1-c1ccc2c(c1)O[C@@H](CN(C)C(=O)Nc1ccc(C(F)(F)F)cc1)[C@@H](C)CN([C@H](C)CO)S2(=O)=O	66
Cc1c(C(=O)Cn2ccnc2)sc2ccc(Cl)cc12	-18
CNC(=O)[C@H]1C[C@@H]2CCN(Cc3cnn(C)c3)C[C@@H]2O1	-3
COC(=O)c1cc2n(n1)CCN(C(=O)CCn1c(C)nc3ccccc31)C2	-1
CN1CCC(Cc2noc(COCc3ccccc3)n2)CC1	19
CN(Cc1cc(C(C)(C)C)n[nH]1)C(=O)c1ccn2nnnc2c1	-4
COc1ccc(Oc2cccc(Cl)c2CNC(=O)CSCC(=O)O)cc1	31
Cc1scc(C(=O)NCC2CCC(c3ncc(Cl)cc3-c3ccncc3)CC2)c1C (configuration not stated)	-88*
CCCCN(C(=O)c1ccc(C)cc1)C1(C(=O)NCc2ccccc2)CCN(C(C)=O)CC1	64
COc1ccc(-c2cc(-c3ccccc3)c(C)c(-c3ccccc3)n2)cc1	-50
C[C@H](CO)N1C[C@H](C)[C@H](CN(C)C(=O)Nc2cccc3ccccc23)Oc2ncccc2C1=O	-119*
CCCCCCCCCCCCCCCC[N+](C)(C)CCN(Cc1ccc(OC)cc1)c1ncccn1	-84*
CN1C(=O)c2cc(NC(=O)Nc3cccc(C#N)c3)ccc2OC[C@H]2O[C@@H](CC(=O)Nc3ccc4c(c3)CCC4)CC[C@@H]21	-58
CN1CCN(C(=O)C[C@@H]2CC[C@@H]3[C@H](COC[C@@H](O)CN3C(=O)c3ccccc3F)O2)CC1	7
COc1nc2ccccc2cc1-c1c(-c2ccccc2)ncn1C(CO)CO	-46
Cn1nnc2c(NCCc3c[nH]c4ccccc34)ncnc21	-12
S=c1[nH]nc(-c2ccncc2)n1-c1cccc(Cl)c1	15
COc1cccc(CNC(=O)c2c(O)c3cccnc3n(-c3cccc(F)c3)c2=O)c1	-98*
COc1ccc(-c2ccc(C(=O)N(Cc3nccn3C)C3CC3)o2)cc1	12
CC(=O)O[C@@H]1C[C@H]2C(C)(C)C(=O)C=C[C@]2(C)[C@H]2CC[C@@]3(C)[C@H](c4ccoc4)OC(=O)[C@H]4O[C@]43[C@@]21C	52
CS(=O)(=O)NC1CCN(CC2(O)CCCN(CCc3ccccc3)C2=O)CC1 (configuration not stated)	4
CN1CCC2(C=C(C(=O)N3CCCC3)c3ccccc32)CC1	-42
CC(C)NC(=O)N1Cc2ccnn2CC(COc2cccnc2)C1 (configuration not stated)	3
SMILES	Tgondii IFNg
NC(=O)Nc1cc(-c2cccc(F)c2)sc1C(=O)N[C@H]1CCCNC1	-84*
Cc1ccc2ncccc2c1CNc1nc(C2CCCC2)nc2c1CNC2	3
C[C@H]1CCCCO[C@@H](CN(C)Cc2ccncc2)[C@@H](C)CN([C@@H](C)CO)C(=O)c2cc(NS(=O)(=O)c3ccc(Cl)cc3)ccc2O1	-65
COc1cc(C)c(S(=O)(=O)NCCc2cnccn2)cc1C(C)C	1
COc1ccc(-c2noc(-c3c(O)c4ccccc4[nH]c3=O)n2)c(OC)c1	-18
Cc1cccc(C(=O)Nc2ccc(-c3nc(Cn4nc(C)c(C)c4C)c(C)o3)cc2)c1	-91*
CNC(=O)c1ccc(CNC(=O)c2[nH]c3ccc(C)cc3c2C)o1	-108*
CN(C)c1nc2c(c(N3CCCC4(CC3)CNC(=O)O4)n1)CCCC2 (configuration not stated)	-1
COc1cc(Nc2nc(-c3nnc(-c4ccccc4)o3)nc3ccccc23)cc(OC)c1OC	-125*
C[C@]12CCC3c4ccc(O)cc4CCC3C1CCC2=O (some centres not stated)	-79*
O=C(Nc1ccccc1)Nc1ccc(-c2nc(-c3ccccc3)co2)cc1	16
Cc1nnsc1-c1noc(CS(=O)(=O)c2ccc(Cl)cc2)n1	40
Fc1ccccc1-n1cc(-c2ccnc(NCc3ccon3)n2)cn1	-76*
COc1ccc2c3c([nH]c2c1)[C@@H](CO)N(C(=O)C1CCOCC1)CC31CCN(Cc2cccc(F)c2)CC1	-28
CC(=O)Nc1ccc(OCc2ncc(C(F)(F)F)cc2Cl)cc1	-44
O=C1/C(=c2\sc3nc4ccccc4n3c2=O)c2ccccc2N1Cc1ccccc1	7
CC1CCN(C(=O)c2nc(-c3ccc(Cl)cc3)n3c2CCCCC3)CC1	22
O=C(Nc1cccc(-n2cnnn2)c1)c1ccccc1	2
CC(C)C[C@@H](C=O)NC(=O)[C@H](CC(C)C)NC(=O)[C@H](CC(C)C)NC(=O)OCc1ccccc1	-81*
O=c1c(-c2ccccc2)c(O)c2cccc3c4c(n1c23)CCCC4	26
CC(C)c1nccn1C(C)Cn1cncn1 (configuration not stated)	5
COc1cccc(N2CC3(CCN(C(=O)C4CC4)C3)CC2=O)c1 (configuration not stated)	-5
